High-throughput results from PubChem BioAssay.
D1 ag: human D1 receptor agonism; activation, % at 2 µM; 1% of 360,000 active; AID 504660; HEK293 T-REx D1 cells, calcium flux, agonist mode; note: 0% is about no effect
Target sequence (P21728 whole entry, looked up): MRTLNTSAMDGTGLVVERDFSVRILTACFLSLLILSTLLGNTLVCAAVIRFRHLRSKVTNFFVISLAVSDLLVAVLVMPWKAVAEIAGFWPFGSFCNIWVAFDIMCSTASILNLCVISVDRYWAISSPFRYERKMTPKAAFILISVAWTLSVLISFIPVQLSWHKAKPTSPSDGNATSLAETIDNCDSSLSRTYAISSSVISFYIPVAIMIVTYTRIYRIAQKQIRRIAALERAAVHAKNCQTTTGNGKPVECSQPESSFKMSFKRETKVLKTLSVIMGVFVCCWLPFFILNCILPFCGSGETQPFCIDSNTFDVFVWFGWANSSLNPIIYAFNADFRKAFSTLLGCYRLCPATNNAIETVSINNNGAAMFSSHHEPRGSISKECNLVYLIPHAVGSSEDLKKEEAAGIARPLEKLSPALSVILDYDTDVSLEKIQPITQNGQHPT
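Agonism was scored from calcium flux recorded over 180 s (1 read/s) after pintool compound addition, following a 10-cycle baseline. Cells were inducible force-coupled HEK293 TREx D1, plated overnight at 30 C and loaded with no-wash calcium dye.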
D1 antag: blocks dopamine activation of the human D1 receptor; P21728; 3.2% of 360,000 active; AID 504652; activity change, negative = inhibition, % at 10 µM; HEK293 TREx D1 cells, calcium flux, dopamine EC80; stronger effect = lower value; in the data active = activity change below about -30%; note: % is set by controls: 0 for no effect and ±100 for the full control effect
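Compound effects on dopamine-evoked calcium signalling were measured in tetracycline-induced HEK293 Trex D1 cells. Dopamine at EC80 followed a 180 s compound pre-read, and fluorescence was tracked kinetically for 180 s more.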
D1 potentiator: enhances dopamine response at the human D1 receptor; potentiation, % at 10 µM; P21728; 0.036% of 360,000 active; HEK293 TREx D1 cells, calcium flux, dopamine EC20 potentiation; in the data active = potentiation above about 30%; note: 0% is about no effect
TRHR enhancer: TRH receptor (human) allosteric enhancement; P34981; AID 493056; TRHR cells, fluo-8 calcium fluorescence, EC20 TRH enhancement; enhancement, % at 2 µM; 0.66% of 360,000 active; in the data active = enhancement above about 30%; note: 0% is about no effect
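Enhancer read-out: after compound pinning and an initial kinetic agonist-mode read, an EC20 of TRH (10 nM final) was injected and fluo-8 calcium signal (Ex 480/Em 530) followed at 1 s/cycle for 100 cycles in TRHR-expressing cells.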
TRHR ag: activates the human TRH receptor; AID 493084; TRHR cells, calcium flux fluo-8, FDSS agonist mode; 0.18% of 360,000 active; activation, % at 2 µM; P34981; note: 0% is about no effect
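In this calcium-flux screen, cells bearing human TRHR are dye-loaded with fluo-8, baselined for 10 cycles, then exposed to library compounds; positive kinetic calcium responses during the agonist phase mark hits, with TRH as control.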
* = called active by the depositor; nt = no result given; ! = not active in a repeat. Rows were chosen to be rich in hits. Some 4.6% of all compounds tested hit in one or more screens of this group. Cut-off read from the data, not from the text of the source, unless noted: active = activation above about 30%; inactive = the rest.

SMILES	D1 ag	D1 antag	D1 potentiator	TRHR enhancer	TRHR ag
C=CCN1C(=O)c2ccccc2C1(O)Cc1ccccc1 (stereo not given)	1	-22	1	4	0
CCOC(=O)CSc1nc2sc3c(c2c(=O)n1-c1ccccc1)CC(C(C)C)OC3 (stereo not given)	1	-14	1	-1	1
CC(=O)N1c2ccc(S(=O)(=O)N3CCC(C(=O)N4CC(C)CC(C)C4)CC3)cc2CC1C (stereo not given)	0	5	-2	1	-2
O=C(NC1CC1)c1c[nH]c2ccc(S(=O)(=O)Nc3cccc(C(F)(F)F)c3)cc2c1=O	3	1	6	40*	1
COc1ccc(C)cc1NC(=O)C(CCSC)NS(=O)(=O)c1ccc2c(c1)oc(=O)n2C (stereo not given)	-1	-5	-2	-7	0
Cc1cc(C)cc(OCC(=O)NNC(=O)c2ccccn2)c1	2	-38*	-1	1	0
O=C(CSc1ncnc2sccc12)Nc1ccccc1	7	-61*	-9	-6	-1
Nn1c(SCc2cccc(F)c2)nnc1-c1cccnc1	2	-31*	-5	2	1
COc1ccc(CCN2C(=O)CSC2c2cccc([N+](=O)[O-])c2)cc1OC (stereo not given)	-2	-30*	-4	-5	0
COc1ccccc1OCCNC(=O)c1cccc(S(=O)(=O)N2CCN(C)CC2)c1	1	6	5	1	0
Cc1nn2c(CN(C(=O)COc3ccccc3)c3ccccc3)nnc2c2ccccc12	2	0	2	40*	2
C=C(C)c1cccc(C(C)(C)NC(=O)Nc2nncs2)c1	1	-28	-1	6	-1
Cc1cc(C)c(NC(=O)CSc2nc(C)cc(C)c2C#N)c(C)c1	0	1	-3	-3	2
CC1CCCCN1C(=O)Cn1c(=O)n(-c2ccc(Cl)cc2)c(=O)c2c3c(sc21)CCC3 (stereo not given)	1	-3	0	10	-1
Cc1cccn2c(Nc3ccccc3)c(-c3ccc(N4CCOCC4)cc3)nc12	-1	-45*	-1	6	0
C=CCOC(=O)/C(=C/c1ccco1)NC(=O)/C=C/c1ccccc1	4	-8	-4	3	-1
COc1ccc(C(=O)C2CCCN(Cc3cccn3-c3ccc(Cl)cn3)C2)c(OC)c1 (stereo not given)	33*	-7	-3	1	1
Cc1ccc(S(=O)(=O)N2CCN(C(=O)COC(=O)/C=C/c3ccc(F)cc3)CC2)c(C)c1	7	-38*	-2	-6	0
COc1ccc(N2CCN(Cc3nc4c(c(=O)[nH]c(=O)n4C)n3Cc3ccccc3F)CC2)cc1	-1	2	2	2	-1
Cc1cc(NC(=O)Nc2cc(Cl)ccc2C)no1	35*	-10	0	5	2
Cc1ccnc2nc(C(=O)OCCOc3ccc(F)cc3)nn12	3	-14	0	5	-3
CSc1cc(C)nc(N(C)C(C)=O)n1	2	-4	3	-6	0
Cc1cc(C)c(NC(=O)Cn2c(=O)n(CCC(C)C)c(=O)c3cccnc32)c(C)c1	2	1	-3	14	1
CC1CCN(C(=O)c2cc3c(=O)n(C)c4ccccc4c3s2)CC1	2	-31*	-2	11	-1
CC(C)n1c(SCC(=O)c2ccc(F)cc2)nc2c(sc3ccccc32)c1=O	2	8	-3	-3	0
SMILES	D1 ag	D1 antag	D1 potentiator	TRHR enhancer	TRHR ag
COc1cccc(NC(CNS(=O)(=O)c2ccc(Cl)cc2)c2ccccc2)c1 (stereo not given)	9	-34*	-3	7	-1
Oc1ccccc1C1C=C(c2ccc3c(c2)OCO3)NC(c2c(F)cccc2Cl)N1 (stereo not given)	12	32	2	4	1
O=C(NCC1OCCc2ccccc21)c1ccc(NC(=O)c2ccccc2Cl)cc1 (stereo not given)	12	-37*	-4	-2	1
CC(=O)c1ccc(N2CCN(C(=O)NCc3noc4ccc(C)cc34)CC2)cc1	0	-16	-6	-6	0
CCc1ccc(NC(=O)Nc2cccs2)cc1	11	-37*	-7	-5	1
C/C=C/c1ccc(OC)c(OC(C)=O)c1	1	-76*	-6	-5	0
Cc1cc(C)cc(NC(=O)c2cc(C)nc3ccccc23)c1	5	6	-5	-2	-1
Cn1cccc1/C=N/n1c(-c2ccc(Cl)cc2Cl)n[nH]c1=S	44*	3	-2	2	3
Cc1ccc(S(=O)(=O)C(CNC(=O)C(=O)NCCc2ccc(Cl)cc2)c2cccs2)cc1 (stereo not given)	7	nt	-4	-5	0
O=S(=O)(c1ccc2c(c1)OCCO2)N1CCN(S(=O)(=O)c2c(Cl)cc(C(F)(F)F)cc2Cl)CC1	4	-14	2	4	-2
CCCCn1cc(S(=O)(=O)c2ccc(Cl)cc2)c(=O)c2cc(F)c(N3CCCC(C)C3)cc21 (stereo not given)	7	5	1	-17	-1
COc1cc(C(=O)N2CC(C)OC(C)C2)c([N+](=O)[O-])cc1OC (stereo not given)	2	-51*	-3	-3	0
Fc1ccc(-c2csc(-c3nc(-c4ccc(Br)s4)cs3)n2)cc1	0	-14	1	10	0
O=C(Nc1cc(Cl)ccc1O)c1snnc1-c1ccccc1	19	-39*	-3	-8	3
N#Cc1ccccc1CN1C(=O)c2ccccc2Sc2ccc(C(=O)OCc3ccco3)cc21	11	2	-4	-3	1
CS(=O)(=O)N1CCc2cc(C(=O)N3CCN(c4ccccc4)CC3)ccc21	-1	-65*!	-3	-6	-1
CC(C)OP(=O)(OC(C)C)C(NC(=O)c1ccccc1Br)C(N)=O (stereo not given)	2	-22	-2	32*	-1
Cc1cc(NC(=O)CN2C(=O)NC(C)(c3ccc(OC(F)F)cc3)C2=O)no1 (stereo not given)	33*	4	-6	1	4
Cc1ccc(-c2nc3cc(NC(=O)c4cc(Br)ccc4Cl)ccc3o2)cc1	7	10	-2	2	-1
COc1cccc(NS(=O)(=O)c2ccc3c(c2)n(C)c(=O)n3C)c1	8	-26	-3	7	1
COc1cccc(/C=N/Nc2ncnc3c2[nH]c2ccc(C)cc23)c1OC	3	-34*	-7	-10	0
Cc1cccc(N(CC(=O)NCCSc2nc3ccccc3s2)S(=O)(=O)c2ccccc2)c1	1	5	0	8	0
OCCn1c(-c2ccc(F)cc2)csc1=Nc1ccccc1	6	-31*	-8	1	0
CCOc1cc(/C=N\NC(=O)c2ccc(NC(=O)C(C)(C)C)cc2)ccc1OC(=O)c1ccc(C)cc1	1	14	-3	1	0
O=S(=O)(NCCc1c[nH]c2ccccc12)c1ccccc1	20	-36*	-6	-5	0
COc1ccc(CCNC(=O)Cn2c(=O)n(-c3ccc(F)cc3F)c(=O)c3sccc32)cc1OC	0	-36*	-6	2	-1
COc1ccc(NS(=O)(=O)c2ccc(-n3nnc4ccccc43)c([N+](=O)[O-])c2)cc1	36*	-3	-11	-9	2
